# Results published in PubChem BioAssay.
# Activity calls are given as the source filed them. The rule behind the calls is not given here.
# Target: Pantothenate synthetase (Mycobacterium tuberculosis (strain ATCC 25618 / H37Rv)) (UniProt P9WIL5)
# Experiment: Recombinant Mtb pantothenate synthetase (PanC) inhibitors, coupled enzyme, confirmatory (AID 375);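 note: 0% = full reaction with vehicle and 100% = no enzyme background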
# Settings: coupled enzyme assay; at 10 µM, active compounds read high
# Pantothenate synthetase (Mycobacterium tuberculosis (strain ATCC 25618 / H37Rv)), sequence (P9WIL5 whole entry, looked up): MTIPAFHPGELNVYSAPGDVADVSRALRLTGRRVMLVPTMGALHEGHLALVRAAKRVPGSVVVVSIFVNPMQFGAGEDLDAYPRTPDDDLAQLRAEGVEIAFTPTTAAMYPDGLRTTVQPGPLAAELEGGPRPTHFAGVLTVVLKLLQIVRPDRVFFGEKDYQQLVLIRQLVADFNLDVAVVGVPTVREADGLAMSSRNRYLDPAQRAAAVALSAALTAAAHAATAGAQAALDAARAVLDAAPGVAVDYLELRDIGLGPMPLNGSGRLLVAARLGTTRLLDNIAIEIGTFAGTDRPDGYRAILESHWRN
row,Compound,inhibition
1,COc1ccc(-c2cc(C(F)(F)F)n3nc(C(=O)N4CCOCC4)nc3n2)cc1,8% (inactive)
2,C[C@H](CS)C(=O)N1CCC[C@H]1C(=O)O,2% (inactive)
3,c1ccc(CCn2nnnc2CN2CCN(C3CCCC3)CC2)cc1,2% (inactive)
4,COc1ccc(C(CNC(=O)c2cc(C)oc2C)N2CCOCC2)cc1 (stereo not drawn),0% (inactive)
5,CCn1c(=O)n(CC(=O)NCc2ccccc2OC)c(=O)c2ccccc21,12% (inactive)
6,Cc1cc(C)n2nc(SCc3cc(=O)n4ccccc4n3)nc2n1,0% (inactive)
7,COc1cc(OC)cc(OCC(O)Cn2cnc(-c3ccccc3)c2)c1 (stereo not drawn),0% (inactive)
8,CN(C)c1ccc(/C(=N\O)c2ccccc2)cc1,0% (inactive)
9,O=C(CN(Cc1ccc2c(c1)OCO2)C(=O)CNS(=O)(=O)c1ccccc1)NCc1ccco1,0% (inactive)
10,Cn1c(=O)c2c([nH]c(=O)n2C)n(C)c1=O,0% (inactive)
11,COc1cccc(NC(=O)C2CCCN(S(=O)(=O)c3cccc4cccnc34)C2)c1 (stereo not drawn),0% (inactive)
12,O=C(CP(=O)(c1ccccc1)c1ccccc1)N1CCCCC1,6% (inactive)
13,CN(C)/C=C1\N=C(c2ccc3c(c2)OCO3)OC1=O,0% (inactive)
14,CCC(C(=O)OCC(=O)Nc1c(C)n(C)n(-c2ccccc2)c1=O)c1ccccc1 (stereo not drawn),2% (inactive)
15,COc1cccc(OCCn2ccnc2)c1,4% (inactive)
16,N#CCC(=O)Nc1ncn(Cc2ccccc2Cl)n1,0% (inactive)
17,c1ccc(Cn2ncc3c2ncn2c(-c4ccncc4)nnc32)cc1,0% (inactive)
18,O=C(CSc1n[nH]c(-c2cccs2)n1)N1CCN(S(=O)(=O)c2ccccc2)CC1,0% (inactive)
